Screening results deposited in PubChem by National Center for Advancing Translational Sciences (NCATS).
ERK AVP block = blocks ERK signaling stimulated by vasopressin. HEK293-V1b, vasopressin-stimulated pERK AlphaScreen. Potency, µM (doses to about 57.5 µM), inactives show at the highest dose activity, negative = inhibition, most hits filed as inhibitors. 0.99% of 72,000 active; further: on the % scale 0 is the no-effect control and ±100 the full control effect; nearly all actives have a fitted effect of over 55% in size
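HEK293 cells stably expressing V1b receptor, seeded overnight in 1% FBS, were treated with compounds for 30 min at 37C, then stimulated 5 min with 25 nM vasopressin; phospho-ERK read by AlphaScreen SureFire after lysis.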
Tau filament bind = binders of human tau filaments; P10636; recombinant tau filaments, thioflavin S fluorescence, 15 h; filaments grown with octadecylsulfate alongside compound; Potency, µM (doses to about 57.1 µM), for the others: at the top dose activity change, negative = inhibition; 2% of 71,000 active;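 further: on the % scale 0 is the no-effect control and ±100 the full control effect; actives lower thioflavin S fluorescence by blocking filaments or displacing dye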
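His-tagged recombinant human tau (exons 2, 3, 10; 1 uM final) fibrillized with 30 uM sodium octadecylsulfate, 15 h at 37 C, in pH 7.4 HEPES buffer with 10 uM thioflavine S and 5 mM DTT. Reduced ThS fluorescence (450/510 nm) marks activity.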
HEK293 cAMP ctrl = counter-screen for TSHR agonists: cAMP increase in parental HEK293; parental HEK293 CNG cAMP sensor, membrane potential fluorescence; Potency, µM (titrated, usually from 57.1 µM), inactives show at the highest dose activation, usual class: activators; 2.5% of 73,000 active; AID 938; further: % of control where 0% means no effect; nearly all actives have a fitted effect of over 55% in size
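Counterscreen for endogenous-receptor signalling: CNG-channel HEK 293 cells report cAMP rise by membrane depolarization. After 60 min dye equilibration with 100 uM RO 20-1724, compounds incubated 30 min before bottom-read fluorescence at 590 nm.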
TSHR agonist = TSH receptor (human) agonism. HEK293-CNG-TSHR cells (CNG channel as cAMP sensor), membrane potential dye, cAMP. Potency, µM (titrated, usually from 57.1 µM), inactives show at the top dose activation, hits mostly activators. 0.48% of 73,000 active; active means well fitted activation curve with a large enough effect in the main read-out, with a control signal flat, not every such curve was filed as active; inconclusive means small, poorly fitted or top-dose-only effect, or a change in a side signal; inactive means no such curve, though single readings can be large or run the other way; % of control where 0% means no effect;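 further: the control signal comes from parental cells without the receptor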
Target sequence (P16473 whole entry, looked up): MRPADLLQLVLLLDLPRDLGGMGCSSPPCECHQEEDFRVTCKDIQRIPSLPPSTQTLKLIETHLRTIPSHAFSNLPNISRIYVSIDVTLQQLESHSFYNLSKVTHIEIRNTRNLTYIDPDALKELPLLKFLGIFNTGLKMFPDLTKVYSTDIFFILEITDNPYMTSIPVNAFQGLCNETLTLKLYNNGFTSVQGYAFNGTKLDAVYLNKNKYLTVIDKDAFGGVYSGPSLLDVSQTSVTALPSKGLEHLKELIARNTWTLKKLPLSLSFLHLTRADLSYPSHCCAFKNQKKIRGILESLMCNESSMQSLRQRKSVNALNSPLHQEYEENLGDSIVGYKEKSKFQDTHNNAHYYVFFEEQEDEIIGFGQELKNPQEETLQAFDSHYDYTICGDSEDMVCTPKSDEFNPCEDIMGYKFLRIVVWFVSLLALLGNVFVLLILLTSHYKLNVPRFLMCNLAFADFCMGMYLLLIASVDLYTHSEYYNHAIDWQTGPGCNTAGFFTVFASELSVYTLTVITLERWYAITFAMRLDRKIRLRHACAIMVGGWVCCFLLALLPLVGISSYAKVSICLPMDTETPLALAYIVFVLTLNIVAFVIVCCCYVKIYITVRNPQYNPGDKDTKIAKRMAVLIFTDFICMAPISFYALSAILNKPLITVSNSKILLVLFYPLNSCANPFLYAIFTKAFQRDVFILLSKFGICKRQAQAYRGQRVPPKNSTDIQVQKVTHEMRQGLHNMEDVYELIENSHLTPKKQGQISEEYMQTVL
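HEK 293 cells stably expressing TSHR and a modified CNG channel, with CNG-only parental cells as counterscreen, were preloaded 60 min at room temperature with membrane potential dye containing 100 uM RO 20-1724. Compound exposure was 30 min, and depolarization was read as fluorescence at 590 nm.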
CRE-bla Fsk = CRE-bla signaling modulation under forskolin stimulation. CHO CRE-bla reporter (cAMP response element driving beta-lactamase), forskolin EC10, beta-lactamase ratio. Potency, µM (series often up to 38.2 µM), without a hit: at the highest dose activity change, negative = inhibition, usual class: activators. 2.5% of 71,000 active. AID 662; active means well fitted activation curve with a large enough effect in the signal ratio, with a control signal flat, not every such curve was filed as active; inconclusive means small, poorly fitted or top-dose-only effect, or effect the other way, or a change in a side signal; the % refers to the signal ratio; further: % of control where 0% means no effect
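Titrated compounds plus EC10 NKH 477 on CHO CRE-bla cells, 3 h, 37 °C. CCF4, 2 h RT. Ratio 460/530 nm → AC50.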
An asterisk follows results filed as active; i = inactive; u = inconclusive; x = no result given; [ ] = another dose, or the depositor's remark. Most compounds without a hit are left out; they make up all but 7.4% or so of the library. Unless noted, the call rests on the fitted dose curve; in most records, active means well fitted curve in the direction sought with a large enough effect; inconclusive means small, poorly fitted or top-dose-only effect, or another doubt; inactive means no such curve, though single readings can be large; an effect the other way counts as inactive or inconclusive. Potency means the concentration at half of the fitted maximal effect.

SMILES	ERK AVP block	Tau filament bind	HEK293 cAMP ctrl	TSHR agonist	CRE-bla Fsk
O=C(c1cccc(F)c1)N1CCC2(CC1)CN(c1ccc(-c3ccccc3)cc1)C2	u	4%	11%	4%	-1%
N#CCSc1nc2cc(C(=O)N3CCCC3)ccc2c(=O)n1Cc1ccccc1	u	10%	11%	10%	u
CCN(CCO)Cc1cc(=O)oc2c(C)c(C)ccc12	5%	13%	14%	10%	-13%
COc1ccc(Nc2ccc3c(c2)=NC2(CCCCC2)[N+]=3[O-])cc1	16µM*	16µM*	-63%	u	-10%
COC(=O)[C@@]1(Cc2ccc(F)cc2)[C@H]2c3cc(C(=O)N(C)C)n(Cc4ccc(OC)c(OC)c4)c3C[C@H]2CN1C(=O)c1ccccc1	7%	15%	16µM*	u	u
O=C(Nc1ccc(CN2CCCCC2)cc1)c1ccc2c(c1)OCO2	-15%	24%	12%	9%	1%
CCOC(=O)C1C(=O)CC(C)(O)C(C(=O)OCC)C1/C=C/c1ccccc1 (configuration not stated)	-10%	-1%	5µM*	u	4%
COCCn1c(=O)c(-c2cc(F)cc(F)c2)nc2cnc(N(C)C)nc21	16%	40%	15%	1%	10µM*
Cn1c(=O)n(C)c2cc(NC(=O)c3cc4ccccc4o3)ccc21	-17%	37%	0%	-8%	10µM*
NCCOc1ccccn1	3%[11.5 µM]	10%[11.4 µM]	27%[11.4 µM]	0%[11.4 µM]	25%[7.6 µM]
CC(=O)C1=C(C)NC(SCC(=O)c2ccc(Cl)c(Cl)c2)=C(C#N)C1c1ccco1 (configuration not stated)	-17%	1µM*	7%	12%	u
COc1cc(O)c2c(=O)cc(-c3ccccc3)oc2c1	-26%	32µM*	25%	x	u
O=c1c(-c2ccccc2)nc2cncnc2n1Cc1ccccc1	u	20µM*	-26%	-15%	u
Cc1ccc(-n2nc(C(=O)NCc3ccco3)c3c4ccccc4n(C)c3c2=O)cc1	-9%	308%	4µM*	u	10%
CNCC(O)c1cccc(O)c1 (configuration not stated)	1%	x	x	x	x
O=C(O)COCCN1CCN([C@@H](c2ccccc2)c2ccc(Cl)cc2)CC1	-9%[25.7 µM]	1%[25.6 µM]	4%[25.6 µM]	-1%[25.6 µM]	0%[17.1 µM]
O=C1C2=CC[C@H]3C(=O)N(C[C@@H]4CCCO4)C(=O)[C@@H]3[C@@H]2[C@H](O)[C@@H]2O[C@H]12	22%[11.5 µM]	x	-2%[11.4 µM]	-5%[11.4 µM]	x
CCCCn1c(=NC(=O)c2ccco2)c(C(=O)OCC)cc2c(=O)n3ccccc3nc21	33%	7.9µM*	-15%	-12%	u
Cc1nn(-c2ccccc2)c2c1/C(=N/O)CC(C)(C)C2	-26%	-1%	25µM*	u	u
COCCn1c(=O)c(-c2cc(F)cc(F)c2)nc2cnc(Oc3ccccc3)nc21	-16%	u	26%	-10%	-2%
CCOC(=O)N/N=C1/C[C@@H](O)[C@@H](O)[C@@H]2[C@@H]3C(=O)N(C(C)(C)C)C(=O)[C@H]3CC[C@H]12	12%[11.5 µM]	x	u	u	x
COc1ccc(CNC(=O)C(C#N)c2nc3ccccc3nc2N2CCN(C)CC2)cc1 (configuration not stated)	-9%	3.2µM*	-20%	-51%	u
Cn1c(=O)c2ncn(CC(=O)Nc3ccc4c5c(cccc35)CC4)c2n(C)c1=O	-10%	13µM*	0%	2%	9%
CCCn1c(-c2ccc(F)cc2)nc2c(N3CCN(Cc4nc(OC)cc(OC)n4)CC3)nc(C)nc21	-21%	36%	16µM*	u	8%
CCOc1ccc(-c2n[nH]c(C)c2Oc2ccc(OC)cc2)c(O)c1	40µM*	u	-1%	4%	6%
SMILES	ERK AVP block	Tau filament bind	HEK293 cAMP ctrl	TSHR agonist	CRE-bla Fsk
Cc1c(Cl)c(S(N)(=O)=O)cc2c1=NC=NS=2(=O)O	4%[11.5 µM]	12%[11.4 µM]	11%[11.4 µM]	2%[11.4 µM]	15%[7.6 µM]
CC(C)(C)c1cc(C(=O)/C=C/c2ccc(C(=O)O)cc2)cc(C(C)(C)C)c1	u	x	28%	19%	x
O=C(CCCCn1c(=O)c2ccccc2n(CC(=O)NC2CCCC2)c1=O)NC1CCCC1	-5%	6%	6%	4%[11.4 µM]	-2%
Nc1nonc1-c1nc2ccccc2n1Cc1ccccc1	32%	54%	25µM*	u	u
C=CCNc1nc(-c2sc(NC(C)=O)nc2C)cs1	-9%	0%	-4%	1%	0%
CCCCNC(=O)c1cc2c(=O)n3cccc(C)c3nc2n(Cc2ccncc2)c1=N	6%	151%	-9%	-12%	3.2µM*
C[C@@H]1C(=O)N(C)C(=O)c2nc[nH]c21	12%	-2%	4%	3%	7%
O=NN(Cc1ccc(Cl)cc1)[C@@H](C(=O)O)c1ccccc1	1%[11.5 µM]	3%[11.4 µM]	-1%[11.4 µM]	5%[11.4 µM]	4%[7.6 µM]
COc1ccc(N2CCN(c3cc(C)c4ccc(O)cc4n3)CC2)cc1	x	u	-47%	u	20%
CCCN1Cc2cccc(C(=O)Nc3ccc4c(c3)OCO4)c2C1=O	17%	-3%	u	u	u
CN1CCN(c2ncc3nc(-c4cccc(C#N)c4)c(=O)n(CCc4ccccc4)c3n2)CC1	-20%	u	u	u	u
Nc1nc(-c2cccnc2)nc(N2CCCCC2)n1	11%	19%	16%	4%	u
CCOc1ccc(Cc2nccc3cc(OCC)c(OCC)cc23)cc1OCC	u	0%[25.6 µM]	u	u	1.3µM*
Cc1c(C(=O)OCCOC(C)C)[nH]c2c1C(=O)CC(c1ccco1)C2 (configuration not stated)	u	-4%	11%	10%	0.5µM*
CCCCn1c(NCc2ccccn2)nc2ccccc21	-14%	5%	u	u	u
COC(=O)C1CCN(c2nc3ccccc3nc2C(C#N)C(=O)OCC(C)C)CC1 (configuration not stated)	-15%	4µM*	u	u	u
CCN(CC(=O)O)C(=O)c1cccnc1	3%[11.5 µM]	12%[11.4 µM]	0%[11.4 µM]	-5%[11.4 µM]	0%[7.6 µM]
C[C@@H]1CCCC(CC(=O)O)(CC(=O)O)C1	1%[11.5 µM]	-1%[11.4 µM]	12%[11.4 µM]	1%[11.4 µM]	-4%[7.6 µM]
CCCn1cnc2c(SCc3ccc(Cl)cc3)nc(N)nc21	-18%[11.5 µM]	-2%[11.4 µM]	-7%[11.4 µM]	8%[11.4 µM]	3.2µM*
Clc1ccc(OCc2nnc3n2N=C(c2ccc4c(c2)OCCO4)CS3)c(Cl)c1	17%	138%	u	u	13µM*
CCn1c(SCC(=O)N2CCCC2)nnc1-c1ccc(S(=O)(=O)N2CCCCCC2)cc1	-1%	15%	-11%	0%	-5%
O=c1cc(CF)[nH]c(=S)[nH]1	0%[11.5 µM]	3%[11.4 µM]	2%[11.4 µM]	-2%[11.4 µM]	-9%[7.6 µM]
c1ccc(Nc2nc(-c3ccc4c(c3)OCO4)nc3ccccc23)cc1	16µM*	25µM*	5%	x	u
c1ccc(-c2ccc(-c3ccc(C4=NCCN4)cc3)o2)cc1	24%[11.5 µM]	-12%[11.4 µM]	0%[11.4 µM]	5%[11.4 µM]	0.5µM*
